Source: PubChem BioAssay AID488896 (Broad Institute, 2010)
Screen size: about 320,000 compounds; about 3,100 (0.97%) were called active.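 The calls were made as follows: active = mean replicate inhibition of at least 70% and a set share of replicates each scoring 70 or more; inconclusive = meets just one of the two criteria; inactive = fails both criteria.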 The full list was thinned out, with actives kept by preference.

target: Scavenger receptor class B member 1 (Mus musculus) (UniProt Q61009); assay: mouse SR-BI DiI-HDL uptake blockers – ldlA[mSR-BI] cells, fluorescence, single point, primary screen (AID 488896); settings: ldlA[mSR-BI] CHO cells, 3 h, at 12.5 µM, hits give high values;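 also: 0% = median of neutral control wells and 100% = median of positive control wells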
Sequence (Q61009 whole entry, looked up): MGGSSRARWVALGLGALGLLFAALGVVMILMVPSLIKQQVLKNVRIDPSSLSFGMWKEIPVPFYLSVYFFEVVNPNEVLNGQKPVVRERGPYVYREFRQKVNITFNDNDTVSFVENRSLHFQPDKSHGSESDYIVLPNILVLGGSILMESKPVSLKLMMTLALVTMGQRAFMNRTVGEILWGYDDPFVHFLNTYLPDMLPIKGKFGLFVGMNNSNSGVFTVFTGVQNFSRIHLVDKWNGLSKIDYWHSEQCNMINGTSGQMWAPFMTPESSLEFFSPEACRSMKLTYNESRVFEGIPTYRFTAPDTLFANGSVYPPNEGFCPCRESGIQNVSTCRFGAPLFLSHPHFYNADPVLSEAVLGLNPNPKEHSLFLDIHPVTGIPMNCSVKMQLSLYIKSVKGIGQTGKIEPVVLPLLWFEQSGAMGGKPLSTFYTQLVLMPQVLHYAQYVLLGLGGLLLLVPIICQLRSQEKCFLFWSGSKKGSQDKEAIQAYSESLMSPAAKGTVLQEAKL

| SMILES | inhibition |
| --- | --- |
| Cc1cccc(C)c1OC(=O)CSc1nnc(-c2ccccc2)o1 | -9.02% (inactive) |
| CCOc1ccc(C(C)=O)cc1COC(=O)c1cnc(Cl)c(Cl)c1 | -10.9% (inactive) |
| O=C(Cc1ccc(NC(=O)C2CCCN(C(=O)C3CCCCC3)C2)cc1)Nc1cccc(C(=O)N2CCCCC2)c1 (stereo unspecified) | 43.2% (inactive) |
| CSCCC(NC(=O)COc1ccccc1)C(=O)OCc1ccc(Cl)cc1 (stereo unspecified) | -22.7% (inactive) |
| COc1ccc2sc(-c3ccc(S(C)(=O)=O)cc3)c(-c3ccc(C(N)=O)cc3)c2c1 | 54.1% (inactive) |
| C=CCNC(=O)/C(=C\c1cccc([N+](=O)[O-])c1)NC(=O)c1ccccc1 | -15% (inactive) |
| O=C(Nc1ccc(C(F)(F)F)cc1)c1cccc(-n2cnnn2)c1 | 9.16% (inactive) |
| OCC(O)C1OCOC(C(O)CO)C1O (stereo unspecified) | -38.2% (inactive) |
| CC(C)CC(=O)N1CCN(Cc2ccccc2Br)CC1 | 82.7% (active) |
| O=C1C(=O)N(c2ccccc2)C(c2ccccc2)C1c1ccccc1 (stereo unspecified) | 3.47% (inactive) |
| O=C1CC(c2ccccc2)C(=O)N2C(=O)CC(c3ccccc3)C(=O)N12 (stereo unspecified) | -16.5% (inactive) |
| CN(C(=O)c1cccc(NC(=O)Cc2ccc(NC(=O)C3CCCN(C(=O)C4CCCC4)C3)cc2)c1)C1CCC1 (stereo unspecified) | 86.9% (active) |
| c1ccc2c(c1)OC1OC2Oc2ccccc21 | -7.46% (inactive) |
| CCC(C)C(=O)Nc1ccccc1N1CCN(c2ccc(F)cc2)CC1 (stereo unspecified) | 36.3% (inactive) |
| Cn1c(=S)sc2ccc3ccccc3c21 | 5.87% (inactive) |
| COc1ccc2nc(N3C(=O)C(O)=C(C(=O)c4ccco4)C3c3ccco3)sc2c1 (stereo unspecified) | -2.11% (inactive) |
| O=C1OC(Cc2ccccc2)C(c2ccccc2)C1=O (stereo unspecified) | -5.71% (inactive) |
| N=C1c2ccccc2-c2ccccc21 | -9.24% (inactive) |
| C/C(=N\NC(=O)c1ccc(NS(=O)(=O)c2cccs2)cc1)c1ccc2ccccc2c1 | 75.7% (active) |
| Cn1c(N)cc(=O)n(C)c1=S | -17.8% (inactive) |
| COc1cc2c(cc1CNC[C@H]1O[C@@H](n3cnc(C(N)=O)n3)[C@H](O)[C@@H]1O)OCO2 | -13.6% (inactive) |
| Cc1cc(OCCCC(=O)Nc2cc(S(=O)(=O)N3CCOCC3)ccc2N2CCOCC2)ccc1Cl | 17.2% (inactive) |
| CC(=O)Nc1ccc(C(=O)Nc2cc(S(=O)(=O)N3CCOCC3)ccc2N2CCOCC2)cc1 | -8.12% (inactive) |

| SMILES | inhibition |
| --- | --- |
| CN(C)C(=S)N=c1ssc(=S)n1Cc1ccco1 | 0.753% (inactive) |
| Cn1cc(C2OC(=O)c3ccccc32)c2ccccc21 (stereo unspecified) | 3.47% (inactive) |
| COc1cc2[nH]c(O)c(C=O)c2cc1OC | -52% (inactive) |
| COc1cc2c(cc1OC)C(Cc1cc(OC)c(OC)cc1[N+](=O)[O-])=NCC2 | -13% (inactive) |
| CN(C(=O)COc1ccccc1)c1nnc(-c2ccncc2)s1 | 70.2% (active) |
| CCOc1ccc(-n2c(O)c(/C=N/Nc3nc(C)cc(C)n3)c3ccccc3c2=O)cc1 | 34.2% (inactive) |
| O=C(N/N=C/c1cc(Cl)cc([N+](=O)[O-])c1O)C(O)(c1ccccc1)c1ccccc1 | 77.8% (active) |
| N#CCc1c[nH]c2ccc([N+](=O)[O-])cc12 | -13.4% (inactive) |
| CCCCC(=O)Nc1ccc(C(=O)Nc2cc(C(F)(F)F)ccc2Cl)cc1 | 67.9% (inactive) |
| CN(C)S(=O)(=O)Oc1ccccc1C(=O)Nc1ccccc1Cl | 79.9% (active) |
| CCn1c2ccccc2c2cc(NC(=O)COC(=O)c3ccccc3Br)ccc21 | -7.34% (inactive) |
| COc1cc(OC)cc(-c2sc3ccc(OC)cc3c2-c2ccc3cc[nH]c3c2)c1 | 58.8% (inactive) |
| COc1ccc(CC(=O)NC(C)c2ccc(Cl)c(Cl)c2)cc1S(=O)(=O)N1CCOCC1 (stereo unspecified) | 4.63% (inactive) |
| Cc1cc(C(=O)NNC(=O)c2ccccc2O)c(C)o1 | 13.4% (inactive) |
| Cc1ccc(Cn2c(C)c3cnn(CC(=O)NCCN4CCOCC4)c(=O)c3c2C)cc1 | 22.1% (inactive) |
| CCC(=O)Nc1ccc(S(=O)(=O)NCC2CCCO2)cc1 (stereo unspecified) | 16.2% (inactive) |
| COc1ccc(-c2nc3n(c2Br)CCC3)cc1 | 4.81% (inactive) |
| CCOc1cc(CN2CCN(C(=O)CC(C)C)CC2)ccc1OC | 1.83% (inactive) |
| Cc1c(Cl)c([N+](=O)[O-])nn1CCCC(=O)Nc1cc(Cl)ccc1Cl | -14.8% (inactive) |
| COc1cc(OC)c(C(=O)NNC(=O)c2ccc(NS(=O)(=O)c3cccs3)cc2)cc1OC | -10.6% (inactive) |
| CN1CCC(N(C)C(=O)c2ccc(Cl)c(S(=O)(=O)Nc3ccc(Cl)cc3)c2)CC1 | -12% (inactive) |
| CCOC(=O)C1(O)CC(C)=NN1C(=O)c1cccc(Br)c1 (stereo unspecified) | 5.6% (inactive) |
| COC(=O)C1=CN(c2ccc(F)c(F)c2)C=C(C(=O)OC)C1c1ccc([N+](=O)[O-])cc1 | 71.8% (active) |

| SMILES | inhibition |
| --- | --- |
| COc1ccc(Nc2nc(-c3cccnc3)nc3ccccc23)cn1 | 31.9% (inactive) |
| CCCCN1C(=O)/C(=C/C=C2/C=Cc3ccccc3N2CC)SC1=S | 146% (active) |
| O=C(Cc1cc(=O)[nH][nH]1)N/N=C/c1ccccc1[N+](=O)[O-] | -19.1% (inactive) |
| CC[C@]12c3[nH]c4cc(CCC(=O)N(C)C)ccc4c3CCN1C(=O)[C@@H](CC(=O)NCc1ccco1)C[C@@H]2C(=O)N1CCN(C(=O)c2ccco2)CC1 | 2.87% (inactive) |
| CC1C(C)N(C(=O)CCl)c2ccccc2N1C(=O)CCl (stereo unspecified) | -12% (inactive) |
| O=C(N/N=C/c1cc([N+](=O)[O-])ccc1O)/C(=C\c1cccs1)NC(=O)c1ccccc1 | 113% (active) |
| COc1ccc2[nH]c3c(c2c1)CCN1C(=O)C(CC(=O)NCCc2ccccn2)C[C@H](C(=O)N2CCOCC2)[C@@]31C (stereo partly specified) | -24.1% (inactive) |
| CC(=O)Nc1cccc(-c2csc(Nc3cccc(C)n3)n2)c1 | 76.4% (active) |
| COc1cccc(/C=C2\SC(=N)N(c3ccc(F)cc3)C2=O)c1 | 80.3% (active) |
| Cc1ccc(C2=Nc3c(ccc4ccccc34)C(c3ccncc3)=NN2)cc1 | 2.19% (inactive) |
| CC(C)CN(C(=O)COC(=O)c1ccc(Cl)c(N)c1)c1c(N)n(Cc2ccccc2)c(=O)[nH]c1=O | 21.7% (inactive) |
| COC[C@@H]1NS(=O)(=O)c2ccc(Br)cc2O[C@H]1c1ccccc1 | 5.43% (inactive) |
| O=C(O)c1ccc(Cn2cnc3c(=S)nc[nH]c32)cc1 | -20.4% (inactive) |
| O=C1/C(=C\c2ccc([N+](=O)[O-])cc2)CS(=O)(=O)C/C1=C/c1ccc([N+](=O)[O-])cc1 | 17.7% (inactive) |
| O=C(Nc1ccc2ccccc2c1[N+](=O)[O-])c1ccccc1 | 14.4% (inactive) |
| O=C(Oc1ccccc1Cl)c1ccc(N2CCOCC2)c([N+](=O)[O-])c1 | 1.4% (inactive) |
| CCOC(=O)/C(=C\c1ccc([N+](=O)[O-])cc1)C(=O)c1cc(C(C)=O)c(Nc2ccccc2)s1 | 80.9% (active) |
| CCOc1ccc2nc(NC(=O)c3cc([N+](=O)[O-])ccc3N3CCOCC3)sc2c1 | 78.1% (active) |
| COc1ccc(C(CNC(=O)c2cccc(S(=O)(=O)Nc3ccccc3Cl)c2)N2CCOCC2)cc1 (stereo unspecified) | 79.7% (active) |
| COc1ccc2nc(Nc3nc(-c4ccncc4)cs3)sc2c1 | 80.2% (active) |
| CCCCN1CC(CO)Oc2cccc(F)c2S1(=O)=O (stereo unspecified) | -10.7% (inactive) |
| Cc1cc(C)cc(OCC(=O)Nc2ccc(N3CCOCC3)cc2N2CCOCC2)c1 | 45% (inactive) |
| NC(=O)C1(Nc2ccccc2Cl)CCCC1 | -5.33% (inactive) |

| SMILES | inhibition |
| --- | --- |
| COc1cc(/C=C/C2=CC(C)(C)NC(=S)N2)cc(OC)c1OC | 26.3% (inactive) |
| O=C(NCC1CCCO1)c1cc2c([nH]c3ccccc32)c(-c2ccc(F)cc2)n1 (stereo unspecified) | 64.1% (inactive) |
| c1ccc(-c2nnc(N3CCOCC3)c3ccccc23)cc1 | 27.8% (inactive) |
| Oc1ccc(-c2nc3ccccc3nc2-c2ccc(O)cc2O)c(O)c1 | 26% (inactive) |
| COc1cccc(C(=O)Nc2nc3ccc(S(C)(=O)=O)cc3s2)c1 | 70.8% (active) |
| COc1ccc(N2CCC(CNC(=S)Nc3c(C)cccc3C)C2)cc1 (stereo unspecified) | 80.7% (active) |
| CCC(=O)N1CCc2cc(Br)c(S(=O)(=O)NCCN3CCCCC3CC)cc21 (stereo unspecified) | 11.6% (inactive) |
| COC(=O)c1cnc(Nc2cc(C)ccc2OC)c2ccccc12 | 11.3% (inactive) |
| O=C(Nc1cccc(S(=O)(=O)Nc2ccc(Cl)cc2)c1)c1ccc2c(c1)OCCO2 | 70.2% (active) |
| O=C(Nc1ccccc1)c1ccc2c(c1)OCCCO2 | -9.51% (inactive) |
| COc1ccc(N=C2C=CC(=O)O2)cc1 | -24.8% (inactive) |
| CN(C)c1ccc(/C=N/Nc2cc(N3CCOCC3)nc(N3CCOCC3)n2)cc1 | 78.8% (active) |
| COCCOC(=O)c1[nH]c2c(c1C)C(=O)CC(c1ccc(OC)cc1)C2 (stereo unspecified) | 41.6% (inactive) |
| CN(C(=O)c1cccc(NC(=O)Cc2ccc(NC(=O)C3CCN(C(=O)C4CCCCC4)CC3)cc2)c1)C1CCC1 | 28.2% (inactive) |
| CC[C@]12c3[nH]c4cc(CCC(=O)N(C)C)ccc4c3CCN1C(=O)[C@@H](CC(=O)NCC13CC4CC(CC(C4)C1)C3)C[C@@H]2C(=O)N1CCN(C(=O)C2CC2)CC1 | 1.08% (inactive) |
| O=C(CC1SC(N2CCOCC2)=NC1=O)Nc1ccccc1F (stereo unspecified) | -4.16% (inactive) |
| CCCCCC(=O)NC(=S)NNC(=O)c1ccc([N+](=O)[O-])cc1 | 11.5% (inactive) |
| C=CCOC(=O)N1CCC2CC1c1cc(-c3ccc(OC)cc3)ccc12 (stereo unspecified) | -4.14% (inactive) |
| CCOC(=O)/C(=N\Nc1ccccc1[N+](=O)[O-])c1csc(Nc2ccccc2)n1 | 106% (active) |
| COc1ccc(NC(=S)NCCN2CCC(C)CC2)cc1 | 1.02% (inactive) |
| O=[N+]([O-])c1cccc(C=NN=Cc2ccccc2O)c1 | 45.3% (inactive) |
| O=C(Nc1ccccc1)Oc1cccc2cccnc12 | -13.2% (inactive) |
